DT40 TDP1 no CPT – qHTS for Inhibitors of human tyrosyl-DNA phosphodiesterase 1 (TDP1): qHTS in cells in absence of CPT. DT40 Tdp1-/- hTDP1 cells, no CPT, ATP luminescence, 48 h. Potency, µM (titrated, usually from 46.2 µM), for inactives: at the top dose activity change, negative = growth inhibition, actives largely listed as inhibitors. 15% of 420,000 active; also: potency is read from the fitted curve at half-maximal effect; nearly all actives have a fitted effect of over 55% in size
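Cells were dispensed at 400 per well, compounds added by pin tool, plates incubated ≥48 hr at 37 °C, then CellTiter-Glo added for 30 min at room temperature before luminescence reading. Line: DT40 Tdp1-/- complemented with hTDP1; camptothecin omitted.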
IL-1B inflam inh – blocks inflammasome-driven IL-1 beta release; THP-1 LPS/ATP IL-1B secretion, AlphaLISA, 16 h; active compounds read low; activity change, % at 57.5 µM; 4.7% of 360,000 active; AID 743279; in the data active = activity change below about -50%; inconclusive = mostly about -30% to -49%
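Secreted IL-1B measured by AlphaLISA bead assay after 16 h compound exposure of THP-1 cells; compounds (final up to 57.5 uM) added 1 h before LPS (250 ng/mL) and ATP (1.25 mM) stimulation; lower signal means less secretion.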
HT1080-NT tox – kills 2HG-producing HT-1080-NT fibrosarcoma cells. 1.6% of 360,000 active. HT-1080-NT fibrosarcoma viability, CellTiter-Glo ATP luminescence, 48 h. Potency, µM (series often up to 46.1 µM), without a hit: top-dose activity, negative = less viability, usual class: cytotoxic;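 also: NT is the 2HG producing partner of a matched IDH1 knockdown line; potency is read from the fitted curve at half-maximal effect; 0% = DMSO-treated cells and -100% = media-only wells without cells; nearly all actives have a fitted effect of over 55% in size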
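750 cells/well, RPMI + 5% FBS; 2 h settle, compound pin-transfer, 48 h at 37 degrees C. CellTiter-Glo 10 min RT, luminescence. Normalized to DMSO and media-only wells.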
DT40 TDP1 CPT – growth inhibition of DT40 Tdp1-/-;hTDP1 cells with camptothecin (screen for TDP1 inhibitors). chicken DT40 Tdp1-/-;hTDP1 cells + 20 nM CPT, ATP luminescence, 48 h. Potency, µM (series often up to 46.2 µM), inactives show at the top dose activity change, negative = growth inhibition, most hits filed as inhibitors. 12% of 420,000 active; also: potency is read from the fitted curve at half-maximal effect; nearly all actives have a fitted effect of over 55% in size
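Chicken DT40 Tdp1-/- cells complemented with human TDP1, 400 cells/well, exposed to compounds plus 20 nM camptothecin for at least 48 h at 37 C; viability read as ATP content by CellTiter-Glo luminescence.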
HT1080 IDH1KD tx – HT-1080 IDH1 knockdown cell toxicity (counter line); HT-1080 IDH1 knockdown viability, ATP luminescence, 48 h; Potency, µM (doses to about 46.1 µM), inactives show top-dose activity, negative = toxicity, usual class: cytotoxic; 2% of 360,000 active; AID 686971;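 also: potency is read from the fitted curve at half-maximal effect; 0% = DMSO wells and -100% = cell-free medium wells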
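In this qHTS, HT-1080 cells depleted of IDH1 are exposed for 48 h at 37 °C to compound titrations. Toxicity is scored from CellTiter-Glo luminescence, with DMSO as full viability and medium alone as none.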
Starred values were filed as active, the others as inactive; ? = inconclusive; . = no result shown; [ ] = another dose, or the depositor's remark. A selection: hits, their analogues and other compounds. The true share with any hit is near 19%. Unless noted, calls follow the shape of the dose curve; as a rule, active = well fitted curve in the direction sought with a large enough effect; inconclusive = small, poorly fitted or top-dose-only effect, or another doubt; inactive = no such curve, though single readings can be large; an effect the other way counts as inactive or inconclusive. Unless noted, % is scaled to controls: 0 for no effect and ±100 for the full control effect.

SMILES	DT40 TDP1 no CPT	IL-1B inflam inh	HT1080-NT tox	DT40 TDP1 CPT	HT1080 IDH1KD tx
COc1cc(=O)n(C)c2c(OCC3OC(C)(C)OC3(C)C)cccc12 (centres undefined)	-18%[9.04 µM]	-19	2%	-17%[9.04 µM]	-3%
CCC(C)n1c(SCC(=O)Nc2ccccc2C(=O)OC)nc2ccsc2c1=O (centres undefined)	18µM*	.	.	16µM*	.
COC(=O)c1sc(NC(=O)c2oc3ccccc3c2C)nc1C	3.7µM*	23	-1%	?	-2%
Cc1ccc(NC(=O)Cn2cnc3sc(C(=O)O)c(C)c3c2=O)cc1Cl	5%	.	.	-8%	.
CC(C)(C)c1ccc(-n2ncc3c2CCCC3NC(=O)c2csnn2)cc1 (centres undefined)	12µM*	10	1%	?	0%
CC(=O)NCc1ccc(C(=O)CCl)cc1	?	-102*	-5%	4.1µM*	?
CC(=O)N1CCC(C(=O)Nc2nnc(C(C)C)s2)CC1	14%	.	.	16%	.
CC(C)CC(=O)N1c2nc(C(C)C)nn2C2(CCCCC2)[C@@H]2CCCC[C@@H]21	?	.	.	4%	.
COc1cccc(S(=O)(=O)Nc2ccc3sc(C)nc3c2)c1	23µM*	26	-3%	?	-12%
CCOC(=O)c1ccc(NC(=S)N2CCN(CCO)CC2)cc1	-15%	-22	20%	-2%	7%
CCC1CN(Cc2cccn2-c2ccccn2)Cc2cc(OC)ccc2O1 (centres undefined)	?	.	.	-9%[9.04 µM]	.
COC(=O)c1cc(C(=O)OC)n(Cc2ccc(Cl)cc2Cl)n1	2%	4	3%	-19%	-17%
Cc1ccc(OCCn2cc(/C(N)=N/O)c3ccccc32)cc1C	?	0	-17%	-22%	-23%
Cc1cc(N2CCN(C)CC2)nc2ccc(NC(=S)N3CCCCCC3)cc12	-30%	-5	-14%	-4%	-9%
CCCCN(CC)C(=O)c1nn(C)c2c1CSc1ccccc1-2	23µM*	.	.	?	.
Cc1ccc(C)c(NC(=O)C(Sc2nc3ccccc3c(=O)n2CC(C)C)c2ccccc2)c1 (centres undefined)	2.6µM*	-2	-5%	4.1µM*	-5%
CCCCNC(=O)C1(C)CCN1C(=O)c1cccc(OC(C)=O)c1C (centres undefined)	5%	6	?	4%	28%
COc1ccc(OC)c(NC(=O)CN(C)S(=O)(=O)c2ccc3[nH]c4c(c3c2)CCCC4)c1	21µM*	.	.	18µM*	.
COc1ccc(CCN(C(=S)Nc2ccccc2)C2CC(=O)N(c3ccccc3)C2=O)cc1 (centres undefined)	?	19	-3%	?	-5%
CCC(=O)c1ccc(N2CCN(C(=O)c3ccccc3F)CC2)c(F)c1	21µM*	0	-2%	10µM*	-1%
COC(=O)c1sccc1S(=O)(=O)N(CC(=O)NCc1ccc(F)cc1)c1ccc(C)c(C)c1	-7%	.	.	?	.
COc1cc(NC(=O)CSc2cc(=O)n(C)c3ccccc23)cc(OC)c1OC	?	.	.	10µM*	.
Cc1nc2cc(-c3ccc(Cl)cc3)nn2c(C)c1CCC(=O)NCc1ccco1	?	16	-5%	?	-8%
CCc1nc2c(OCC(=O)N(C)C)cccn2c1N(C=O)Cc1ccc(OC)cc1	2%	-8	10%	-4%	0%
CC1=C(C(=O)Nc2cccnc2)C(c2ccc(Cl)cc2)n2nc(-c3ccccc3)nc2N1 (centres undefined)	?	.	.	16µM*	.
SMILES	DT40 TDP1 no CPT	IL-1B inflam inh	HT1080-NT tox	DT40 TDP1 CPT	HT1080 IDH1KD tx
CCC(=O)N1CCN(c2ccc(Cl)cc2NC(=O)c2ccc3c(c2)OCCO3)CC1	?	-12	-1%	16µM*	-10%
O=C1CCCN1CCCNc1nc2c(S(=O)(=O)c3ccccc3)nnn2c2ccc(Cl)cc12	?	?	?	21µM*	?
CCCCN(C)CCC(=O)Nc1ccc2c(c1)CCC2	?	9	-6%	?	-10%
Cc1ccc(-c2csc(NC(=O)c3ccc(-c4ccccc4)cc3)n2)o1	?	-23	0%	16µM*	-22%
CCN(CC)S(=O)(=O)c1ccc(Cl)c(C(=O)Nc2ccc(Cl)cc2[N+](=O)[O-])c1	4.6µM*	?	-3%	5.8µM*	0%
O=C(Nc1ccc(Cl)c(Cl)c1)N[C@@H]1CC[C@@H](CCn2cc(C3CCCCC3)nn2)O[C@@H]1CO	21µM*	58	21µM*	?	23µM*
CC1CC2C3CCC4=CC(=O)C=C[C@@]4(C)[C@]3(F)C(O)C[C@]2(C)[C@]1(O)C(=O)CO (some centres undefined)	-27%	.	.	?	.
CCOc1ccc(S(=O)(=O)N2CCN(CCNS(=O)(=O)c3ccc(C)cc3)CC2)cc1	?	?	-2%	-7%	-1%
C[Si](C)(C)n1ccnc1	-6%	32	27%	-1%	12%
Cc1ccc(N/N=C/c2c(C)c(C#N)c(=O)n(C)c2O)cc1C	?	8	6%	?	14%
CCO[C@H]1OC(C(=O)NCc2nc3ccccc3[nH]2)=C[C@@H](c2ccc(Br)cc2)[C@@H]1CCCO	?	-16	?	?	-28%
CSc1nc(N)nc2c1ncn2CC(=O)NCc1ccccc1	?	41	2%	?	6%
CCOC(=O)C1CCCN(S(=O)(=O)c2ccc3c(c2)CCCN3C(C)=O)C1 (centres undefined)	18µM*	.	.	?	.
Cc1ccc(Cn2c(CN3CCC(C(=O)NCc4ccccc4C)CC3)cc3ccccc32)cc1	16µM*	.	.	21µM*	.
CCN(Cc1ccccc1)Cc1c(O)ccc2oc(C)c(C(=O)Nc3ccc(C)cc3C)c12	7.3µM*	.	.	7.3µM*	.
NNC(=O)c1cc(-c2ccc(N)cc2)nc2ccc(Br)cc12	15µM*	-20	8%	?	-14%
CC1(c2ccc(Cl)c(Cl)c2)NC(=S)N2C1NC(=S)N2c1ccccc1 (centres undefined)	?	-73*	0%	-22%	0%
CN(C)c1oc(-c2ccccc2[N+](=O)[O-])nc1C#N	?	-16	2%	?	-1%
Clc1ccccc1-c1nc(NCc2cccnc2)c2ccccc2n1	-9%	.	.	-2%	.
CCc1c(C)[nH]c2ccc(C)cc2c1=O	?	10	14%	?	7%
COc1cccc(CNC(=O)C2CCN(C(=O)N3CCOc4ccc(Cl)cc43)CC2)c1OC	21µM*	.	.	?	.
CC(C)(C)N1C(=O)Cc2c1nc(N)c1c(N)nc(N3CCCCC3CO)c(C#N)c21 (centres undefined)	18µM*	-27	-8%	21µM*	-1%

Source: PubChem (National Center for Advancing Translational Sciences (NCATS))
